Measurements: PubChem BioAssay
Residues, ends and D or L forms follow the SMILES beside them. *: point of attachment. Cbz = O=C(OCc1ccccc1)*; CH2Cl = ClC*

Key:
[1] = molecular target: Tumor necrosis factor receptor superfamily member 10B (Homo sapiens) (UniProt O14763); assay: viability loss of caspase-8 NB7 cells with TRAIL – with/without TRAIL, luminescence panel, confirmation (AID 651596); conditions: NB7 neuroblastoma + caspase-8, TRAIL sensitization, NB7 Caspase-8, with TRAIL, mean of runs, at 10 µM, stronger effect = higher value
[2] = as above; conditions: NB7 neuroblastoma + caspase-8, without TRAIL, NB7 Caspase-8, without TRAIL, mean of runs, at 10 µM

Sequence of Tumor necrosis factor receptor superfamily member 10B (Homo sapiens) (O14763 whole entry, looked up): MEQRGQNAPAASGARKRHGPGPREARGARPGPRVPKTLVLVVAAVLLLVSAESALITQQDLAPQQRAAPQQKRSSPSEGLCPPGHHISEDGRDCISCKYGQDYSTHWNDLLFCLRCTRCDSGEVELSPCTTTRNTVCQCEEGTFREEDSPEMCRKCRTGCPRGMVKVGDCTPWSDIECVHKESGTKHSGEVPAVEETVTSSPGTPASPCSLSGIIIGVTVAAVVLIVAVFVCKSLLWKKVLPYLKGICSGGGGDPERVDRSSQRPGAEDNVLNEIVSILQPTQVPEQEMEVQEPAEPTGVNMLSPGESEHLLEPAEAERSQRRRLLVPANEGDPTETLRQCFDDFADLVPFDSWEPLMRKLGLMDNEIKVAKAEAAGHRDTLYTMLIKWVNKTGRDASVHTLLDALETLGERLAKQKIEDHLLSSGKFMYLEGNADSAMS

Structure (SMILES): O=S(=O)(c1ccc2c(c1)C(=NO)c1cc(S(=O)(=O)N3CCCCC3)ccc1-2)N1CCCCC1
- activity [1]: 98.8%
- activity [2]: 99.3%

Structure (SMILES): CC(C)(CNC(=O)c1ccc([N+](=O)[O-])c(Cl)c1)CNC(=O)c1ccc([N+](=O)[O-])c(Cl)c1
- activity [1]: 54.5%
- activity [2]: 60.3%

Structure (SMILES): Cc1nc2cc(NC(=O)Nc3ccccc3Cl)ccc2n1C
- activity [1]: 78.5%
- activity [2]: 78.2%

Structure (SMILES): O=C(CCl)Nc1ncc(S(=O)(=O)c2ccc([N+](=O)[O-])cc2)s1
- activity [1]: 95.9%
- activity [2]: 92.3%

Structure (SMILES): CNC[C@@H](CC1CCCCC1)NC[C@H](CC(C)C)NCCc1cccc(C(F)(F)F)c1
- activity [1]: 99.4%
- activity [2]: 99.7%

Structure (SMILES): CC1(C)N=C(N)N=C(N)N1c1ccccc1
- activity [1]: 83.4%
- activity [2]: 87.2%

Structure (SMILES): Nc1ccc(-c2ncc(-c3ccccc3)o2)cc1
- activity [1]: 28.2%
- activity [2]: 29.8%

Structure (SMILES): O=C(NC(=S)Nc1nc2ccccc2s1)c1ccco1
- activity [1]: 77.7%
- activity [2]: 64.4%

Structure (SMILES): CN(C)CCCN(C(=O)/C=C/c1cccs1)c1nc2c(F)cccc2s1
- activity [1]: 56.7%
- activity [2]: 93%

Structure (SMILES): COc1cc2nc(N3CCNCC3)nc(N)c2cc1OC
- activity [1]: 27.5%
- activity [2]: 0.125%

Structure (SMILES): CC(=C/c1ccccc1)/C=N/NC(=O)c1ccccn1
- activity [1]: 87.2%
- activity [2]: 85.2%

Structure (SMILES): CCOc1cc(/C=C\[N+](=O)[O-])ccc1OCC(=O)Nc1ccccc1C
- activity [1]: 88.8%
- activity [2]: 91.9%

Structure (SMILES): CC(C)CC(NC(=O)OCc1ccccc1)C(=O)NC(Cc1ccccc1)C(=O)CCl (stereo not drawn) (Cbz-Leu-Phe-CH2Cl; configuration not given here)
- activity [1]: 62.3%
- activity [2]: 98%

Structure (SMILES): N/C(=N\OC(=O)c1ccccc1)c1ccn[nH]1
- activity [1]: 68.7%
- activity [2]: 68.1%

Structure (SMILES): CCc1ccc(C2=NN(C(=O)OC)C(O)(C(F)(F)F)C2)cc1 (stereo unspecified)
- activity [1]: 45.8%
- activity [2]: 59%

Structure (SMILES): COc1cc(/C=N/NC(=O)c2nnn(-c3nonc3N)c2C)ccc1OCc1ccc(Cl)cc1
- activity [1]: 39%
- activity [2]: 20.6%

Structure (SMILES): c1csc(-c2nnc(-c3ccc(N4CCOCC4)cc3)o2)c1
- activity [1]: 56.9%
- activity [2]: 54.2%

Structure (SMILES): Cc1ccccc1Nc1nn2c(=O)c3ccccc3nc2s1
- activity [1]: 54.2%
- activity [2]: 62.8%

Structure (SMILES): COC(=O)c1c(NC(=O)COc2ccc(Cl)cc2)sc2c1CC(C)(C)NC2(C)C
- activity [1]: 81.2%
- activity [2]: 93.9%

Structure (SMILES): CC(/C=N/NC(=O)c1nn(C)c(C)c1Br)=C\c1ccccc1
- activity [1]: 72.4%
- activity [2]: 74.6%

Structure (SMILES): Cc1ccc(Nc2nc(N)nc(CCl)n2)cc1
- activity [1]: 98.9%
- activity [2]: 97.5%

Structure (SMILES): Cc1ccc2nc(-c3ccccn3)oc2c1
- activity [1]: 75.3%
- activity [2]: 64.1%

Structure (SMILES): O=C(Nc1nnc(-c2ccccc2)o1)NC1CCCCC1
- activity [1]: 34.9%
- activity [2]: 55.4%

Structure (SMILES): Cc1nc2c(-c3ccc(F)cc3)cnn2c(N)c1-c1ccccc1
- activity [1]: 88.4%
- activity [2]: 86.9%

Structure (SMILES): Cc1ccc(C)c(C(=O)O/N=C(\N)c2ccc(Br)cc2)c1
- activity [1]: 80.1%
- activity [2]: 78.7%

Structure (SMILES): Cc1nc2c(-c3ccc(F)cc3)cnn2c(N)c1-c1ccc(F)cc1
- activity [1]: 66.2%
- activity [2]: 57%

Structure (SMILES): O=c1[nH]c(/C=C/c2ccccc2F)nc2ccccc12
- activity [1]: 86.9%
- activity [2]: 86.8%

Structure (SMILES): Cc1cc(-c2csc3nc[nH]c(=S)c23)cc(C)c1C
- activity [1]: 79.3%
- activity [2]: 74.9%

Structure (SMILES): Cc1ccccc1-c1nnc(-c2cccc3ccccc23)o1
- activity [1]: 47%
- activity [2]: 32.4%

Structure (SMILES): OC(c1cc(-c2cccc(Cl)c2)nc2ccccc12)C1CCCCN1 (stereo unspecified)
- activity [1]: 71.2%
- activity [2]: 82.1%

Structure (SMILES): Cc1ccc(C(=O)Nc2ncc(Cc3ccccc3)s2)o1
- activity [1]: 72.1%
- activity [2]: 75%

Structure (SMILES): CCS(=O)(=O)c1ncc(Cl)c(C(=O)Nc2ccc(S(=O)(=O)N(C)c3ccccc3)cc2)n1
- activity [1]: 99.2%
- activity [2]: 99.7%

Structure (SMILES): O=c1c2c3c(sc2nc2n1N=C(c1cccs1)CS2)CCCC3
- activity [1]: 74.5%
- activity [2]: 77%

Structure (SMILES): C/C(=N\NC(=O)c1ccc(F)cc1)c1ccccn1
- activity [1]: 44.9%
- activity [2]: 61.7%

Structure (SMILES): CCCOc1ccc(-c2nnc(-c3ccco3)o2)cc1
- activity [1]: 53.5%
- activity [2]: 50.9%

Structure (SMILES): COc1ccccc1N1CCN(c2ccc(-c3ccccc3)nn2)CC1
- activity [1]: 80.9%
- activity [2]: 86.2%

Structure (SMILES): CCC1CCCCN1c1ccc([N+](=O)[O-])cc1/C=N/NC(=O)Cn1c2ccccc2c(=O)c2ccccc21 (stereo unspecified)
- activity [1]: 60.3%
- activity [2]: 66.7%

Structure (SMILES): Cc1ccc2nc(Cl)c(/C=N/Nc3ccc(C(=O)O)cc3)cc2c1
- activity [1]: 90.2%
- activity [2]: 86.4%

Structure (SMILES): CCn1cc(Cl)c(C(=O)Nc2ccc3c(c2)OCCO3)n1
- activity [1]: 39.5%
- activity [2]: 34.1%

Structure (SMILES): CC(c1ccco1)N(C(=O)COc1ccc(Cl)cc1Cl)c1ccccn1 (stereo unspecified)
- activity [1]: -4.47%
- activity [2]: 10.2%

Structure (SMILES): C/C(=N\NC(=O)c1ccc(Cl)cc1)c1cccs1
- activity [1]: 80.1%
- activity [2]: 81.4%

Structure (SMILES): O=C(NCCOc1ccccc1)c1cccc2c1C(=O)c1ccc(Cl)cc1S2(=O)=O
- activity [1]: 35.6%
- activity [2]: 54.2%

Structure (SMILES): CC(C)(C)c1ccc(-c2nc3cc(N)ccc3o2)cc1
- activity [1]: 81.9%
- activity [2]: 80.5%
